Assay outcomes as filed in PubChem BioAssay.
Shown are actives, neighbours in structure and some others; about 7.8% of the full set was active somewhere.
Vaccinia Venus: qHTS for Stage-Specific Inhibitors of Vaccinia Orthopoxvirus: Venus Reporter Primary qHTS; AID 720580, 2013; Vaccinia virus Venus reporter expression, fluorescence; Potency, µM (doses to about 36.5 µM), usual class: inhibitors; actives 0.46% (n = 330,000); calls by dose curve; tested in A549 cells; note: nearly all actives have a fitted effect of over 30% in size
MARV entry inh: qHTS for inhibitors of binding or entry into cells for Marburg Virus | Marburg virus pseudotyped entry inhibition, cell reporter | Potency, µM (series often up to 37.8 µM), hits mostly inhibitors | actives 1.8% (n = 300,000) | AID 540276, 2011; calls by dose curve; tested in HEK293 cells
LASV entry inh: qHTS for Inhibitors of binding or entry into cells for Lassa Virus. Lassa virus pseudotype entry inhibition, cell reporter. Potency, µM (top dose mostly 37.9 µM), actives largely listed as inhibitors. actives 1.2% (n = 300,000). AID 540256, 2011; calls by dose curve; tested in HEK293 cells; note: nearly all actives have a fitted effect of over 50% in size
HCV inh: qHTS Assay for Inhibitors of Hepatitis C Virus (HCV); Huh7.5.1 HCVcc-Cre infection, luciferase reporter, 44 h; Potency, µM (top dose mostly 41.8 µM), most hits filed as inhibitors; actives 3.4% (n = 340,000); AID 651820, 2012; active = well fitted inhibition curve with a large enough effect; inconclusive = small, poorly fitted or top-dose-only effect, or another doubt; inactive = no such curve, though single readings can be large or run the other way
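Infectious HCVcc-Cre (~0.5 moi) was added to cells just after compound, with cells seeded 4 h earlier at 1,000 per well. Luciferase activity after 44 h culture reported infection; substrate was incubated 15 min at room temperature before reading.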
HCMV antiviral: qHTS Assay for inhibitors of the human cytomegalovirus (HCMV). HFF cells, HCMV-luciferase reporter, 72 h; hits give low values. activity change, negative = inhibition, % at 57.5 µM. actives 4.5% (n = 410,000). AID 1259415, 2018; in the data active = activity change below about -60%; inconclusive = no clear call, values can overlap the other calls; inactive = above about -39%
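HFF cells seeded 16 h at 37C, treated with compounds, infected with luciferase-reporter HCMV at MOI 1 PFU/cell; luciferase read at 72 h post infection, normalized to buffer-only and Salinomycin controls.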
Vaccinia mCherry: qHTS for Stage-Specific Inhibitors of Vaccinia Orthopoxvirus: mCherry Reporter Primary qHTS; Vaccinia virus mCherry reporter infection, fluorescence; Potency, µM (series often up to 36.5 µM), actives largely listed as inhibitors; actives 0.63% (n = 310,000); calls by dose curve; tested in A549 cells; note: nearly all actives have a fitted effect of over 35% in size
Hits are given with their value; i = inactive; ? = inconclusive; nt = no result shown; + = active, no number; ! = not confirmed by another sample; [ ] = remark or other dose.

SMILES	Vaccinia Venus	MARV entry inh	LASV entry inh	HCV inh	HCMV antiviral	Vaccinia mCherry
COc1ccc(NC(=O)c2ccccc2SC)cc1	i	i	i	i	i	i
COc1cccc([C@@H]2Oc3ccc(Br)cc3C(=O)[C@@H]2OC(=O)N[C@H]2CCCc3ccccc32)c1	nt	i	nt	nt	nt	nt
Cc1ccc2[nH]cc(C(c3ccccc3)c3cccs3)c2c1 (stereo not given)	i[7.34 µM]	?	i	nt	-79	i[7.34 µM]
N=c1n(N)c2ccccc2n1CC(=O)c1ccc(Br)cc1	i	?	?	13µM	i	i
COc1ccc(CCNC(=O)c2ccc(N(C)S(=O)(=O)c3ccc(C)cc3)cc2)cc1	i	i	?	10µM	i	?
O=C(COC(=O)c1cc(F)c(F)cc1Cl)NC1CCCCCC1	i	nt	nt	nt	i	i
COc1ccc(OCC2c3cc(OC)c(OC)cc3CCN2C(=O)c2c(F)cccc2F)cc1 (stereo not given)	i	nt	?	nt	i	i
C=CCn1c(C)cc(C(=O)CSc2nc3ccccc3[nH]2)c1C	nt	?	4.6µM	6.3µM	-92	nt
Cc1cc(C(=O)CSc2nc3ccccc3[nH]2)c(C)n1C	nt	?	?	i	i	nt
COc1ccc(-n2c(C)cc(/C=C3/SC(=S)N(C)C3=O)c2C)cc1	i	?	i	i	?	i
CNC[C@@H]1OCc2cnnn2CCCC(=O)N([C@@H](C)CO)C[C@H]1C	nt	nt	nt	nt	i	nt
COc1ccc(CNC(=O)CSc2nc3ccsc3c(=O)n2Cc2ccccc2Cl)cc1	i	i	i	nt	i	i
c1ccc2sc(NCC3CCCO3)nc2c1 (stereo not given)	i	?	i	i	i	i
Cc1nnc(N/N=C/c2c(Cl)cccc2Cl)n1N	i	?	i	?	i	i
COc1ccc(/C=C2\SC(=S)N(CCCC(=O)N3CCOCC3)C2=O)cc1	?	?	i	i	?	?
O=C(Cn1c(-c2ccccc2)c[n+]2ccsc12)c1ccccc1	i	nt	nt	i	-61.6	i
CCOc1cc(C(=O)N/N=C/c2ccoc2)cc(OCC)c1OCC	nt	nt	nt	i	-88	nt
Cc1ccc2nc(-c3ccc(NC(=O)COC(=O)c4ccc(Br)o4)cc3)sc2c1	i	?	5.6µM	i	i	i
COc1cc(-c2nc(-c3ccc4c(c3)[nH]c(=O)n4C)no2)cc(OC)c1OC	i	nt	i	nt	i	i
CCc1nnc(NC(=O)Nc2ccc(Cl)cc2)s1	i	nt	nt	i	i	i
C/C=C/c1ccc(OCC(=O)Nc2ccncc2)c(OC)c1	nt	nt	nt	?	-83	nt
COc1ccc(CCNC(=O)c2cccc(S(=O)(=O)N3CCCCCC3)c2)cc1	nt	i	nt	i	?	nt
CS(=O)(=O)c1ccc(C(=O)OCC(=O)N2CCCC2)cc1[N+](=O)[O-]	i	nt	nt	nt	nt	i
CCCNC(=O)OC[C@H]1O[C@H](CCON=C(C)CCC(=O)OC[C@H]2O[C@H](C#Cc3ccccc3)C=C[C@H]2Oc2ccc(C)cc2)C=C[C@H]1Oc1ccc(OC)cc1	nt	i	nt	nt	nt	nt
O=C(CSc1nc(=O)n(CCN2CCOCC2)c2c1CCC2)Nc1ccc(OC(F)(F)F)cc1	i	i	i	?	-60	?
O=C(Nc1nnc(-c2ccccc2Cl)o1)c1ccc(S(=O)(=O)N2CCCCCC2)cc1	i	?	?	?	nt	i
OC(CCN1CCCCC1)(c1ccccc1)c1ccccc1	i	?	i	i[8.37 µM]	-81	i
CCOc1ccc(-c2cc(NC(=O)Nc3cccc(C(C)=O)c3)c(C(=O)OC)s2)cc1	i	?	?	nt	i	i
Cc1cnc2ccc3ccccc3c2c1C	i	nt	nt	nt	nt	i
O=C(NC1CC1)c1ccc2c(Cl)c3c(nc2c1)CCCC3	nt	nt	nt	i	-62	nt
